Several values for one entry are separate records, joined by “and”; a condition that tells them apart may be missing. Equal values may be shown once. Inconclusive results are not listed. More than one record can exist for a structure, and the calls need not agree. Activity calls are given as the source filed them. The calls were made as follows, unless noted: active = hit-call score of the fitted dose curve at least 0.9, where 1 is the maximum; inconclusive = response in the unintended direction; inactive = score below 0.9.
Legend:
[1] = TOX21_p53_BLA_p2_viability: Viability Assessment in the Tox21 HCT-116 p53 Agonism Beta-lactamase Assay, Phase 2 (AID 2283591);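 also: compound exposure lasted 16 h at 37 °C; actives lower the ATP signal meaning cytotoxicity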
In short: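 HCT116 p53-bla cells, 4000/well, dosed after 5 h plating (217-fold dilution of DMSO stocks) and incubated 16 h at 37C. Viability taken as cellular ATP by CellTiter-Glo luminescence after 30 min RT; signal loss marks cytotoxicity.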

[2] = target: Cellular tumor antigen p53 (Homo sapiens) (UniProt P04637); assay: TOX21_p53_BLA_p2_ratio: Tox21 HCT-116 p53 Agonism Beta-lactamase Assay, Ratio, Phase 2 (AID 2283592)
Sequence of Cellular tumor antigen p53 (Homo sapiens) (P04637 whole entry, looked up): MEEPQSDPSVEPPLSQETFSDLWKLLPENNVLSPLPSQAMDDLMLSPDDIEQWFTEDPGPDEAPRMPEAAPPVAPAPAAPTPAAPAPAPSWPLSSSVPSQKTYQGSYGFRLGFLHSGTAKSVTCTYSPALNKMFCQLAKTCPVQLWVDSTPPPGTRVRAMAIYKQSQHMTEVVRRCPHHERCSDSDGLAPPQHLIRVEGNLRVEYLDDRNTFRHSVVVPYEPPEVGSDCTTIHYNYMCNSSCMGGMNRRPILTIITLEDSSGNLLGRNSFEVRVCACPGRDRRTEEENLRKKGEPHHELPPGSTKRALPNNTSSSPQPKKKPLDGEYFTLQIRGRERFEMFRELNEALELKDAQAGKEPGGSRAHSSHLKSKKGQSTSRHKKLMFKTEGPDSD
In short: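 DMSO-normalized, positive-direction endpoint derived from the 460 nm/530 nm FRET ratio in HCT116 p53 beta-lactamase reporter cells exposed 16 h at 37C and loaded with CCF4-AM for 2 h.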

[3] = TOX21_p53_BLA_p3_viability: Viability Assessment in the Tox21 HCT-116 p53 Agonism Beta-lactamase Assay, Phase 3 (AID 2283593);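 also: cells exposed to compound for 16 h before reading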
In short: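 HCT116 cells, 4000/well, dosed 5 h after plating by pin transfer (217-fold dilution from DMSO stock) and incubated 16 h at 37C, 5% CO2. Viability read as ATP luminescence with CellTiter-Glo after 30 min at room temperature.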

[4] = target: Cellular tumor antigen p53 (Homo sapiens) (UniProt P04637); assay: TOX21_p53_BLA_p3_ratio: Tox21 HCT-116 p53 Agonism Beta-lactamase Assay, Ratio, Phase 3 (AID 2283596)
In short: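 Cells were seeded at 4000/well, rested 5 h at 37C, then dosed with DMSO compound solutions (217-fold dilution) for 16 h. CCF4-AM substrate was loaded for 2 h at room temperature, and the 460/530 nm emission ratio was fitted for gain of signal versus DMSO.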

[5] = TOX21_p53_BLA_p4_viability: Viability Assessment in the Tox21 HCT-116 p53 Agonism Beta-lactamase Assay, Phase 4 (AID 2283597);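 also: hits lower the luminescence signal meaning cytotoxicity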
In short: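 In this multiplexed secondary endpoint, HCT116 cells (4000 per well, compound at 5 h, 16 h treatment) received CellTiter-Glo after the beta-lactamase read. Luminescence after 30 min RT reflects ATP, and falling signal marks cytotoxicity.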

[6] = target: Cellular tumor antigen p53 (Homo sapiens) (UniProt P04637); assay: TOX21_p53_BLA_p5_ratio: Tox21 HCT-116 p53 Agonism Beta-lactamase Assay, Ratio, Phase 5 (AID 2283599)
In short: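 HCT-116 p53-bla cells (4000/well) plated 5 h, dosed with compound (217-fold DMSO dilution) for 16 h at 37 C; CCF4-AM substrate 2 h at room temperature. Activity is the 460/530 nm emission ratio (405 nm excitation), fitted in gain-of-signal direction versus DMSO.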

[7] = TOX21_p53_BLA_p5_viability: Viability Assessment in the Tox21 HCT-116 p53 Agonism Beta-lactamase Assay, Phase 5 (AID 2283600)
In short: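 Here cell health was gauged by ATP levels in wells holding 4000 cells, each treated 16 h with DMSO-delivered compounds at 217-fold dilution; reduced luminescence marked toxicity.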

[8] = target: Cellular tumor antigen p53 (Homo sapiens) (UniProt P04637); assay: TOX21_p53_BLA_p4_ratio: Tox21 HCT-116 p53 Agonism Beta-lactamase Assay, Ratio, Phase 4 (AID 2283601)
In short: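 HCT-116 p53 beta-lactamase reporter cells (4000/well) preincubated 5 h, then compound (217-fold dilution of DMSO stock) for 16 h at 37C. CCF4-AM substrate added 2 h at room temperature; 460/530 nm emission ratio fitted upward versus DMSO.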

[9] = CCTE_Harrill_HTTr_Viability_MCF7: CCTE's 6-hour Cell Viability Assessment for the High-Throughput Transcriptomics (HTTr) Platform, in MCF-7 cells cultured in DMEM + 10% fetal bovine serum, Harrill Lab (AID 2284010; active = hit-call score of the fitted dose curve at least 0.9, where 1 is the maximum; inactive = score below 0.9)
In short: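 PI exclusion, high-content imaging; 8-pt dilution series, 6 h exposure; bidirectional fit vs DMSO (neg. ctrl/baseline); gain of signal = loss of membrane integrity.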

[10] = CCTE_Harrill_HTTr_Apoptosis_MCF7: CCTE's 6-hour Apoptosis Assessment for the High-Throughput Transcriptomics (HTTr) Platform, in MCF-7 cells cultured in DMEM + 10% fetal bovine serum, Harrill Lab (AID 2284011; active = hit-call score of the fitted dose curve at least 0.9, where 1 is the maximum; inactive = score below 0.9)
In short: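 Apoptosis in MCF-7 cells grown in DMEM with 10% fetal bovine serum was scored after a six hour exposure by high content imaging of caspase-3/7 activation (CellEvent Caspase 3/7 Green), with DMSO serving as negative control and baseline.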

[11] = target: Estrogen receptor (Homo sapiens) (UniProt P03372); assay: NVS_NR_hER: NovaScreen (NVS) Nuclear Receptor Binding Assay for human Estrogen Receptor (ER) (AID 2283348)
Sequence of Estrogen receptor (Homo sapiens) (P03372 whole entry, looked up): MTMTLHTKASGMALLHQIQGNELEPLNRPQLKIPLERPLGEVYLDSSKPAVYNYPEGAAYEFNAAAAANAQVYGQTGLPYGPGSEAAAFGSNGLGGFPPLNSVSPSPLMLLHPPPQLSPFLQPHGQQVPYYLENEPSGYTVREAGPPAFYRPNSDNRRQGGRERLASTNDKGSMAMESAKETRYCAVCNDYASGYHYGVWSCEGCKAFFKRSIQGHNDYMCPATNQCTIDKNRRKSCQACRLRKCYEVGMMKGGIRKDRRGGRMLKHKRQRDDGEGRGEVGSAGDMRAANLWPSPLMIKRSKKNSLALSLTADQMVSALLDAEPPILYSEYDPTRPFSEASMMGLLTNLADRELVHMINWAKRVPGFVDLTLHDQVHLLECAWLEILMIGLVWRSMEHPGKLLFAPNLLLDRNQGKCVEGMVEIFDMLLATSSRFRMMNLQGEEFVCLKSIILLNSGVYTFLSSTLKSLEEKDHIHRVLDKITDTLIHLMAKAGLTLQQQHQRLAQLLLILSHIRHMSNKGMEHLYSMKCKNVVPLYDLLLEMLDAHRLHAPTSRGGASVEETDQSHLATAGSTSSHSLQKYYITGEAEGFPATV
In short: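 MCF7-derived receptor extract, radiolabelled ligand, competitive displacement. Read: scintillation counts at 18 h. DMSO = negative control/baseline. Primary 25 uM duplicate; follow-up concentration–response.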

Measured: AC50

CNCCC(Oc1ccc(C(F)(F)F)cc1)c1ccccc1 (stereo unspecified)
active: [1] 68.1 µM | [3] 74 µM | [5] 67.3 µM and 33.8 µM | [7] 73.2 µM | [9] 75.8 µM | [10] 69.4 µM
inactive: [1] | [2] | [3] | [4] | [6] | [7] | [8]

O=S(=O)(O)c1cc(Cl)c(Cl)cc1Cl
inactive: [11] | [1] | [5] | [6]

CC1=CC(=C(c2ccc(N)cc2)c2ccc(N)cc2)C=CC1=N
inactive: [1] | [2] | [3] | [4] | [5] | [6] | [7] | [8]
active: [2] 19.9 µM

CNC(=O)Nc1ccc(Cl)c(Cl)c1
inactive: [1] | [2] | [3] | [4] | [5] | [6] | [7] | [8]

Oc1cccc(O)c1O
inactive: [1] | [2] | [3] | [4] | [5] | [6] | [7] | [8]
active: [2] 75.6 µM

CON=C1C[C@]2(C[C@@H]3C[C@@H](C/C=C(\C)C[C@@H](C)/C=C/C=C4\CO[C@@H]5[C@H](O)C(C)=C[C@@H](C(=O)O3)[C@]45O)O2)O[C@H](/C(C)=C/C(C)C)[C@H]1C
active: [1] 8.61 µM and 8.38 µM | [2] 21 µM | [3] 17.2 µM and 13.8 µM | [4] 35.2 µM and 21.3 µM | [5] 9.09 µM and 8.73 µM | [6] 22 µM | [7] 17.3 µM and 10.7 µM | [8] 18.8 µM
inactive: [2] | [6] | [8]

CCCCCCC/C=C/C=O
inactive: [1] | [2] | [3] | [4] | [5] | [6] | [7] | [8]

CC(O)(c1ccc(Cl)cc1)c1ccc(Cl)cc1
inactive: [11] | [1] | [3] | [4] | [5] | [6] | [8]

CCC(=O)C(=O)CC
inactive: [2] | [3] | [4] | [5] | [6] | [7] | [8]

C[C@H](CCC(=O)O)[C@H]1CC[C@H]2[C@@H]3[C@H](O)C[C@@H]4C[C@H](O)CC[C@]4(C)[C@H]3CC[C@]12C
active: [1] 78.5 µM | [5] 87.1 µM
inactive: [1] | [2] | [3] | [4] | [5] | [6] | [8]

CC(=O)O[C@]1(C(C)=O)CC[C@H]2[C@@H]3C=C(Cl)C4=CC(=O)CC[C@]4(C)[C@H]3CC[C@@]21C
active: [2] 43.1 µM | [4] 72.5 µM | [5] 21.8 µM | [8] 38 µM
inactive: [1] | [2] | [3] | [4] | [5] | [6] | [7] | [8]

Cc1oc(C)c(C(=O)Nc2ccccc2)c1C
inactive: [11] | [1] | [2] | [3] | [4] | [5] | [6] | [7] | [8]

COC(=O)CCC(=O)O
inactive: [1]

Oc1c(I)cc(Cl)c2cccnc12
inactive: [1] | [2] | [3] | [4] | [6] | [7] | [8]
active: [1] 8.67 µM | [2] 7.99 µM | [3] 12.7 µM | [5] 4.52 µM and 18.6 µM | [6] 7.84 µM

CC1=C(/C=C/C(C)=C/C=C/C(C)=C/C(=O)Nc2ccc(O)cc2)C(C)(C)CCC1
inactive: [1] | [2] | [3] | [4]
active: [1] 44.5 µM | [2] 62.4 µM | [3] 62.5 µM | [4] 74.6 µM | [5] 53.7 µM and 35 µM | [6] 73.6 µM and 37.7 µM | [7] 43.7 µM and 37.9 µM | [8] 72.5 µM and 36.6 µM

C=CCN1CCc2nc(N)sc2CC1
inactive: [1] | [2]

SC1CCCC1
inactive: [11]

CCN(CC)c1ccc(N=Nc2ccc(S(=O)(=O)N(C)C)cc2)c(S(=O)(=O)NCC[n+]2ccccc2)c1
inactive: [1]

CC(C)CC(=O)C1C(=O)c2ccccc2C1=O
inactive: [11] | [1] | [4] | [6] | [7] | [8]

OCCOCCN1CCN(C(c2ccccc2)c2ccc(Cl)cc2)CC1 (stereo unspecified)
active: [2] 0.000306 µM | [6] 0.000384 µM | [8] 0.000245 µM
inactive: [1] | [2] | [3] | [4] | [5] | [6] | [7] | [8]

CCCCCCCCOCCCN
inactive: [11] | [1] | [2] | [4] | [5] | [6] | [7] | [8]

C=C1CC[C@H](O)C/C1=C/C=C1\CCC[C@]2(C)[C@@H]([C@H](C)CCCC(C)C)CC[C@@H]12
active: [1] 77.7 µM | [3] 63.2 µM and 34.4 µM | [5] 45.7 µM and 37.2 µM | [7] 73.6 µM | [8] 76.7 µM
inactive: [1] | [2] | [4] | [6] | [7] | [8]

CC(=O)CCc1ccc(OC(C)=O)cc1
inactive: [11] | [1] | [2] | [3] | [5] | [6] | [8]

Oc1ccc2c(c1)Cc1ccccc1-2
active: [11] 25 µM
inactive: [9] | [10]
